# A selection: hits, their analogues and other compounds. The true share with any hit is near 3.5%.
# TEAD-YAP inh – TEAD-YAP interaction inhibition | actives 1.4% (n = 640,000) | inhibition, % at 9.12 µM | HEK-TIYL cells, TEAD-Gal4/YAP UAS-luciferase luminescence; in the data active = inhibition above about 32%
# GPR151 activ – activators of human GPR151 | Q8TDV0 | PathHunter beta-arrestin GPR151 cells, luminescence | activation, % at 11.2 µM | actives 1% (n = 650,000) | AID 1508602; in the data active = activation above about 4.9%
# Target sequence (Q8TDV0 whole entry, looked up): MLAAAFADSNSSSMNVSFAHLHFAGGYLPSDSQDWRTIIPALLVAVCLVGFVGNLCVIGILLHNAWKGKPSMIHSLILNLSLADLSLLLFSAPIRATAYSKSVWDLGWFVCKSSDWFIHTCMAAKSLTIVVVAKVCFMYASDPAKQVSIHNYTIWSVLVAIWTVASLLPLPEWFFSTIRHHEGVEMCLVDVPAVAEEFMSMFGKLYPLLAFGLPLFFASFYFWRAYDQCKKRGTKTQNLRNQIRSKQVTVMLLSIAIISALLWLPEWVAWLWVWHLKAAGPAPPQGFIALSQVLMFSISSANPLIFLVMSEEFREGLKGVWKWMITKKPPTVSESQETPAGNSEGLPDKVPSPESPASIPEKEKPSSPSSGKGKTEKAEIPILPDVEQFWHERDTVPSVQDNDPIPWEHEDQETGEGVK
# FBW7 activator – human FBW7 E3 ligase activation, primary screen; actives 0.13% (n = 650,000); AlphaScreen FBW7–phospho-cyclin E peptide binding, activator screen; normalized activity (activation), % at 26.1 µM; in the data active = normalized activity above about 1.9%;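 also: purified mutant Fbw7 with reduced substrate affinity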
# MITF primary – inhibitors of human MITF; O75030; AlphaScreen MITF homodimerization, bead proximity signal; inhibition, % at 2.6 µM; actives 0.91% (n = 650,000); AID 1259374; in the data active = inhibition above about 50%
# Hits are given with their value; - = inactive; . = no result given.
SMILES,TEAD-YAP inh,GPR151 activ,FBW7 activator,MITF primary
COc1cc(-c2nc3cnccn3c2NC2CCCCC2)cc(OC)c1OC,38,-,-,-
Cc1ccc(/C=N/N=C2\NC(=O)C(CC(=O)O)S2)s1 (stereo not given),-,-,-,-
O=[N+]([O-])c1ccc(Nc2nccs2)c([N+](=O)[O-])c1,59,-,-,-
CNC(=O)c1ccccc1Nc1cc(Nc2ccc3[nH]cc(C(=O)C(=O)N(C)C)c3c2)ncc1C(F)(F)F,51,-,-,-
CCCc1cc(=O)[nH]c(-n2nc(C)cc2NC(=O)c2cccc(Cl)c2)n1,-,-,2.4,-
NC(CO)C(=O)NNCc1ccc(O)c(O)c1O (stereo not given),-,-,-,88
CCOC(=O)N1CCN(CC(O)COc2ccc(Br)cc2)CC1 (stereo not given),-,-,-,-
COc1ccc(NC(=O)CSc2nc(C)cc(C)c2C#N)cc1,-,-,-,-
Fc1ccc(-c2nnc3ccc(SCc4ccccn4)nn23)cc1,-,-,-,-
c1ccc2c(c1)nc1n(CCN3CCCCC3)cnn21,-,-,2.1,-
Cc1cc(C)c2nc3nc(C)c(C)cc3c(N)c2c1,81,-,-,-
Cn1c(-c2ccccc2)cn2cc(-c3cccc([N+](=O)[O-])c3)nc12,99,-,-,-
CN(C)c1ccc(/C=C2\N=C(c3ccccc3F)OC2=O)cc1,-,-,-,-
Cc1ccc(S(=O)(=O)n2cnc3cc(C)c(C)cc32)cc1,-,-,-,-
CCC1Sc2cc(S(=O)(=O)CCC(=O)NCc3cccc(OC)c3)ccc2NC1=O (stereo not given),-,-,-,-
COc1cccc(OC)c1OCCOc1ccccc1C,-,-,-,-
COc1ccc(CCNC(=O)CNC(=O)c2nn(-c3ccc(OC)c(OC)c3)c(=O)c3ccccc23)cc1OC,40,-,-,-
O=C(Cn1c(CO)cnc1SCC(=O)N1CCc2ccccc21)NCc1ccc(F)cc1,-,-,-,-
NNC(=O)c1ccccc1OCC(=O)Nc1ccc(SC(F)F)cc1,-,-,-,-
COc1ccccc1NC(=O)Cn1c(C)cc(=O)c2cccc(C)c21,-,-,-,-
Oc1ccc(CCNc2ccnc(Nc3ccncn3)n2)cc1,-,-,-,-
COc1ccc(C(=O)Nc2ncc(Cc3cccc(Cl)c3)s2)cc1OC,53,-,-,-
CCCC1N=C(c2cccc(OC)c2)CC(c2cc(Br)ccc2O)N1 (stereo not given),38.8,-,-,-
CCOc1cc([N+](=O)[O-])cc(/C=N/NC(=O)c2cc(C(C)(C)C)[nH]n2)c1O,-,-,-,66
CN(C)CCN1C(=O)CC(CC(=O)N(C)C(C2CC2)C2CC2)(c2ccccc2Cl)C1=O (stereo not given),-,-,-,-
SMILES,TEAD-YAP inh,GPR151 activ,FBW7 activator,MITF primary
COc1ccc(-c2nc(Nc3ccc(N4CCOCC4)cc3)c3ncn(-c4ccccc4)c3n2)cc1,-,-,-,-
CN(C)C(=O)c1ccc(S(=O)(=O)NCc2ccncc2)cc1,37,-,-,-
CC(=O)NCC(=O)N1CCC(Oc2ccc(C(=O)NCCc3ccccc3)cc2)CC1,33.0,-,-,-
N#Cc1nc(N2CCCC2)nc(N2CCCC2)n1,37,-,-,-
CCN(CC)c1ccc2c(c1)OC(N)=C(C#N)C2c1cccc(F)c1 (stereo not given),68,-,-,-
CC(C)(C)NC(=O)c1ccccc1NC(=O)CCc1ccccc1,-,-,-,-
CC1(C)CC(=O)C2=C(C1)NC(=S)NC2c1ccccc1 (stereo not given),55,-,-,-
CCNc1nc(C#N)nc(N2CCCCC2)n1,41,-,-,-
Nc1cc(C(=O)c2ccc(O)c(N)c2)ccc1O,-,-,-,-
CCN(CC)CCCNc1c(N)c(=O)oc2ccccc12,-,-,-,-
C/C1=C2N=C(/C=C3N=C(/C(C)=C4\NC(C(CC(N)=O)C4(C)CCC(=O)NCC(C)OP(=O)(O)OC4C(CO)OC(n5cnc6cc(C)c(C)cc65)C4O)C4(C)N=C1C(CCC(N)=O)C4(C)CC(N)=O)C(CCC(N)=O)C\3(C)C)C(CCC(N)=O)C/2(C)CC(N)=O (stereo not given),33,-,-,-
CCOC(=O)CNc1ncnc2scc(-c3ccccc3)c12,35,-,-,-
Cc1ccc(C2=N/C(=C\c3ccccc3OC(=O)c3ccc(Br)cc3)C(=O)O2)cc1,36.7,-,-,-
Cc1cc(O)c(C=O)c2c1C(=O)Oc1c(C)c(O)c3c(c1O2)C(O)OC3=O (stereo not given),-,-,-,-
CC1CCCCN1c1nc2c(c(=O)[nH]1)CCN(Cc1c[nH]c3ccccc13)C2 (stereo not given),-,-,-,-
CCNc1cc(N2CCN(S(C)(=O)=O)CC2)ccc1[N+](=O)[O-],-,-,-,-
O=c1c2ccccc2c(/C=N/c2nnc(C3CC3)s2)c(O)n1Cc1ccccc1,-,-,-,-
Cc1cccc(OCCOC(=O)c2ccc(S(C)(=O)=O)c([N+](=O)[O-])c2)c1,38,-,-,-
C=CCOc1ccc(/C=C2/C(=O)N(c3ccc(Br)cc3)N=C2C)cc1OC,-,-,-,-
Oc1ccc(N=Nc2ncn[nH]2)c(O)c1,-,-,-,92
CC(C)(C)c1nnc(NC(=O)c2cccnc2Cl)s1,-,-,-,-
CS(=O)(=O)c1ccc(C(=O)Nc2nc(-c3ccc(Br)s3)cs2)cc1,-,-,-,-
Cc1n[nH]c(=O)nc1N/N=C/c1cc(Br)ccc1O,76,-,-,116
CCOc1ccc(S(=O)(=O)Nc2cc([N+](=O)[O-])ccc2OC)cc1,51,-,-,-
CN(CCc1ccccn1)C(=O)CCC1CCCN(C(=O)c2cnsn2)C1 (stereo not given),-,-,-,-
SMILES,TEAD-YAP inh,GPR151 activ,FBW7 activator,MITF primary
CCN1CCN(C(=O)c2cc3c(=O)[nH]c4ccc(C)cc4c3s2)CC1,37,-,-,-
O=C1c2ccccc2NC(c2ccc3c(c2)OCO3)N1Cc1ccccc1 (stereo not given),-,-,-,-
CCOC(=O)c1ccc(-c2ccc(/C=C3/C(=O)NC(=O)N(Cc4ccco4)C3=O)o2)cc1,-,-,-,-
O=C(Nc1cccc(O)c1)c1ccccc1,48,-,-,-
CCN(CC)c1ccc(NS(=O)(=O)c2c(C)[nH]c(=O)[nH]c2=O)c(C)c1,-,-,-,-
c1cc(Nc2nc(Nc3ccc4c(c3)OCO4)c3ncn(-c4ccsc4)c3n2)ncn1,-,-,10.5,-
O=C(NCc1cccc(C(F)(F)F)c1)c1csc(-c2cccs2)n1,-,-,-,-
COc1ccc(CN2CCC(C(=O)NC(C)(C)C)CC2)cc1OC,-,-,-,-
Cc1oc(-c2ccccc2Cl)nc1CS(=O)CC(=O)NCc1ccc2c(c1)OCO2 (stereo not given),-,-,3.9,-
CC(=O)N1c2ccc(Br)cc2C2(c3ccccc3)N(C(C)=O)c3ccc(Br)cc3C12c1ccccc1 (stereo not given),-,-,-,-
N/C(=N\N=C\c1cccc([N+](=O)[O-])c1)c1ccccn1,43,-,-,-
O=C(Nc1ncc([N+](=O)[O-])s1)c1ccc(Br)cc1,64.8,-,-,-
COc1ccc(Cc2cnc(NC(=O)/C=C/c3ccccc3)s2)cc1,56,-,-,-
COc1ccc(C2=N/C(=C/c3cccc(Cl)c3Cl)C(=O)O2)cc1Br,-,-,-,-
CCOC(=O)CN1C(=O)Nc2ccc(Br)cc2C1c1ccccc1 (stereo not given),-,-,-,-
Cc1ccc(/C=C2\CC/C(=C\c3ccc(C)o3)C2=O)o1,-,-,-,58
CCOc1ccc(NSc2ccccc2[N+](=O)[O-])cc1,-,-,-,-
CCN(CC)S(=O)(=O)c1ccc(-c2csc(=Nc3ccc(F)cc3)n2CCO)cc1,46,-,-,-
Cc1ccc(C)n1CCCC(=O)Nc1ccc2c(c1)OCCO2,59,-,-,-

# Screening results deposited in PubChem by The Scripps Research Institute Molecular Screening Center.
